# Data published in PubChem BioAssay (EPA / NIEHS).
# Values joined by “and” are separate entries in the source; they are usually repeats but may differ in a detail not shown here. Identical values can stand only once. Where a structure was tested more than once in an assay, its records may differ in their call. Active and inactive are the calls of the source. How the source made its calls: active means hit-call score of the fitted dose curve at least 0.9, where 1 is the maximum; inactive means score below 0.9.
# Read-out: CD40, CD40 (gene 958)
# Assay: BSK_SAg_CD40: BioMAP Diversity Plus: SAg Assay for CD40 Biomarker Activity (AID 2283088)
# Conditions: primary human HUVEC with PBMC; actives raise or lower the signal
# Description: BSK_SAg is a cell-based, multiplexed-readout assay that uses umbilical vein endothelium and peripheral blood mononuclear cells, a human vascular primary cell co-culture, with measurements taken at 24 hours after chemical dosing in a 96-well plate.BSK_SAg_CD40 is one of 10 assay component(s) measured or calculated from the BSK_SAg assay. It is designed to make measurements of enzyme-linked immunosorbent assay, a form of binding reporter, as detected with fluorescence intensity signals by Enzyme-linked immunosorbent assay technology.Data from the assay component BSK_SAg_CD40 was analyzed into 1 assay endpoint. This assay endpoint, BSK_SAg_CD40, was analyzed with bidirectional fitting relative to DMSO as the negative control and baseline of activity. Using a type of binding reporter, gain or loss-of-signal activity can be used to understand changes in the signaling as they relate to the gene CD40. Furthermore, this assay endpoint can be referred to as a primary readout, because this assay has produced multiple assay endpoints where this one serves a signaling function. To generalize the intended target to other relatable targets, this assay endpoint is annotated to the cytokine intended target family, where the subfamily is inflammatory factor.
# The levels of cell surface (or secreted, indicated by the prefix "s") biomarker endpoints were measured by ELISA. Overt cytotoxicity to cells in confluent adherent cultures (all systems other than the BT system) was assessed by measuring total protein levels using sulforhodamine B (SRB) staining in parallel cultures at the time of biomarker measurements, indicated as SRB endpoints. For proliferation assays for adherent cell types, individual cell types are cultured at sub-confluence and relative cell numbers quantified by SRB staining at time points optimized for each system (48 h: 3C and CASM3C systems; 72 h: BT and HDF3CGF systems; 96 h: SAg system). SRB was performed by staining cells with 0.1% SRB after fixation with 10% TCA and reading wells at 560 nm.Viability and proliferation of PBMC (T cells) was quantified by Alamar Blue reduction for the SAg and BT systems. For PBMC viability (referred to as PBMC Cytotoxicity within the assay endpoint names), cells were plated (75,000/well in a 96-well plate) and then chemical samples added for 1 h before addition of activators, SEB and TSST-1 (20 ng/mL final concentration each). Cells were incubated for 90 h. Then, Alamar Blue (20 uL/well) (Invitrogen, Cat DAL1100) was added for 6 h, and the plates were read with a fluorescence microplate reader at 546/580 nm (excitation/emission). For PBMC proliferation, cells were plated and activated as above but incubated for only 16 h prior to addition of Alamar Blue. Plates were read after 6 h.
SMILES,AC50,outcome
OCC(F)(OC(F)(F)C(F)(OC(F)(F)C(F)(F)C(F)(F)F)C(F)(F)F)C(F)(F)F (stereo not given),2.38 µM (active) and 2.34 µM (active),
O=S(=O)(O)C(F)(F)C(F)(F)OC(F)(F)C(F)(F)F,,inactive
CCC(=O)OCC=Cc1ccccc1,,inactive
c1ccc(OCCOc2ccccc2)cc1,,inactive
CCCCN(CCO)CCO,,inactive
C=C(C)C(N)=O,,inactive
CCCCCCCC1CCCC1=O (stereo not given),,inactive
C#C[C@]1(O)CC[C@H]2[C@@H]3CCc4cc(O)ccc4[C@H]3CC[C@@]21C,,inactive
COc1ccccc1NC(=O)CC(C)=O,,inactive
C=C(C)C(=O)OCCC(F)(F)C(F)(F)C(F)(F)C(F)(F)C(F)(F)C(F)(F)C(F)(F)C(F)(F)F,,inactive
O=C(O)C(F)(F)OC(F)(F)C(F)(F)OC(F)(F)C(F)(F)C(F)(F)C(F)(F)F,44 µM (active),inactive
O=C1OC2(c3ccc(O)cc3Oc3cc(O)ccc32)c2ccccc21,,inactive
C=C(F)C(=O)OC(C(F)(F)F)C(F)(F)F,,inactive
CC(=O)CCC=C(C)CCC=C(C)C,,inactive
CCCO[Si](OCCC)(OCCC)OCCC,,inactive
COC(=O)c1ccc(C(=O)OC)cc1,,inactive
CCn1cc(C(=O)O)c(=O)c2ccc(C)nc21,,inactive
Nc1ccc(N)c([N+](=O)[O-])c1,,inactive
CCCCOCCOCCO,,inactive
C=C1CC/C=C(\C)CC[C@@H]2[C@@H]1CC2(C)C,31.7 µM (active),

SMILES,AC50,outcome
CC(=O)c1ccc(C)cc1,,inactive
O=S1(=O)CC(Cl)(Cl)C(Cl)(Cl)C1,0.48 µM (active),
O=C(O)C(F)(F)C(F)(F)C(F)(F)C(F)(F)C(F)(F)C(F)(F)C(F)(F)C(F)F,,inactive
CC(C)(CO)CO,,inactive
C[C@]12CC[C@@H]3c4ccc(O)cc4CC[C@H]3[C@@H]1CC[C@@H]2O,15.8 µM (active),
CC(=O)OCC=C(C)CCC=C(C)CCC=C(C)C,,inactive
OCCN1CCOCC1,,inactive
CC(=O)OC(C)(C)C1CC=C(C)CC1 (stereo not given),,inactive
CC1(C)[C@H](C=C(Cl)Cl)[C@H]1C(=O)OCc1cccc(Oc2ccccc2)c1,,inactive
CC1=CC(C)C(C=O)C(C)C1 (stereo not given) (tested in a mixture with another compound),,inactive
CC/C(=C(\c1ccccc1)c1ccc(OCCN(C)C)cc1)c1ccccc1,9.12 µM (active) and 6.03 µM (active),
c1ccc2c(c1)-c1ccc3ccc4cccc5cc-2c1c3c45,1.98 µM (active),
CCOC(=O)C=Cc1ccccc1,,inactive
NC(=O)c1c(Cl)cccc1Cl,,inactive
O=C(c1ccc(OCCN2CCCCC2)cc1)c1c(-c2ccc(O)cc2)sc2cc(O)ccc12,19.4 µM (active),
CC(C)Cc1ccc(C(C)C(=O)O)cc1 (stereo not given),,inactive
CC(C)CCCC(C)(C)O,,inactive
CCCCCCCCCCCCS,20 µM (active),
c1ccc(Sc2ccccc2)cc1,32.3 µM (active),
